{
  "source": "ChEMBL document CHEMBL1201862",
  "about": "“PubChem BioAssay data set” (2004)",
  "note": "Hit rate of the full screen: of about 57,000 sequences, about 4,100 (7.2%) were called active. Rule as the data show it: active = GI50 up to about 1.1 µM and inactive = higher. Not all results are given here. Measured potencies and affinities stand elsewhere.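 Grown in 96-well plates, cells were treated for 48 hours with each compound at five concentrations. Insufficient inhibition: endpoint recorded as highest concentration tested. GI50 = concentration required for 50% inhibition of growth.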",
  "data": [
    {"system": "COLO 205", "test": "NCI tumour cell line growth inhibition, 48 h", "units": {"GI50": "µM"}, "values": [
      {"substance": "[Bis(aminomethyl)pentamethylenesilane]dichloropaltinum(II), CHEMBL2146202", "GI50": 2.07},
      {"substance": "[Bis(aminomethyl)tetramethylenesilane]tetrachloropaltinum(IV), CHEMBL2146189", "GI50": 8.51},
      {"substance": "[Bis(aminomethyl)dimethylsilane]dichloroplatinum (II), CHEMBL2146201", "GI50": 24.3},
      {"substance": "cis-Bis[[(trimethylsilyl)methyl]amino]tetrachloroplatinum(IV), CHEMBL2146191", "GI50": 2.07},
      {"substance": "[Bis(aminomethyl)tetramethylenesilane]dichloropaltinum(II), CHEMBL2146205", "GI50": 20.1},
      {"substance": "[Bis(aminomethyl)pentamethylenesilane]tetrachloropaltinum(IV), CHEMBL2146204", "GI50": 1.53},
      {"substance": "[Bis(aminomethyl)ethylmethylsilane]tetrachloroplatinum(IV), CHEMBL2146192", "GI50": 5.15},
      {"substance": "mu-(1,7-nanodiamine-N,N')bis-(cis-aminedichloroplatimum (II)), CHEMBL2146215", "GI50": 6},
      {"substance": "[Bis(aminomethyl)dimethylsilane]tetrachloroplatinum(IV), CHEMBL2146190", "GI50": 11.6},
      {"substance": "[Bis(aminomethyl)diethylsilane]tetrachloroplatinum(IV), CHEMBL2146203", "GI50": 11.9},
      {"substance": "CISPLATIN, CHEMBL11359", "GI50": 13.4}
    ]}
  ]
}
